{"source": "PubChem BioAssay (Tox21)", "note": "Results filed as inconclusive are left out. Entries that show only a call come without a potency. Calls of active or inactive are those of the source. The call rests on the fitted dose curve. Potency means the concentration at half of the fitted maximal effect."}
{"assay": "qHTS assay for small molecules that induce genotoxicity in human embryonic kidney cells expressing luciferase-tagged ATAD5 - cell viability (AID 651634); further: nearly all actives have a fitted effect of over 25% in size", "settings": "HEK293T ATAD5-luc cells viability, CellTiter-Fluor, 15.5 h; series mostly up to 83.3 µM", "excerpt": "National Center for Advancing Translational Sciences [NCATS]\nNIH Chemical Genomics Center [NCGC]\nU.S. Environmental Protection Agency [EPA]\nNational Institutes of Environmental Health Sciences [NIEHS]\nNational Toxicology Program [NTP]\nU.S. Food and Drug Administration [FDA]\nEnhanced Level of Genome Instability Gene 1 (ELG1; human ATAD5) protein levels increase in response to various types of DNA damage. Using a luciferase reporter-gene tagged with ElG1, a cell-based assay [developed by Kyungjae Myung, NHGRI, NIH] was used to measure the induction of ATAD5 in human embryonic kidney cells (HEK293T). So, increase in luciferase activity can be used to identify the compounds that cause genetic stress. In addition to genotoxicity, these cells were also used to test for cytotoxicity by measuring the protease activity within live cells.\nTox21 Assay Protocol Summary:\nFor cytotoxicity screening, 2,000 cells in 5 uL/well were dispensed into white, solid-bottom 1536-well plates using a Multidrop Combi (Thermo Scientific) dispenser. Following transfer of 23 nL compound or DMSO vehicle by a pin tool, the plates were incubated 15.5 hr at 37C and 5% CO2. 1 ul CellTiter-Fluor reagent (Promega, Madison, WI) was then added to each plate and following 30 min incubation at 37C, fluorescence intensity was quantified on a ViewLux CCD-based plate reader."}
{"smiles": "CN1CCN(CCCN2c3ccccc3Sc3ccc(S(=O)(=O)N(C)C)cc32)CC1", "Potency": "inactive"}
{"smiles": "COCc1c(C(C)C)nc(C(C)C)c(/C=C/[C@@H](O)C[C@@H](O)CC(=O)O)c1-c1ccc(F)cc1", "Potency": "inactive"}
{"smiles": "Cc1occc1C(=O)Nc1ccc(C(=O)N2CCC(F)(F)/C(=C\\C(=O)N3CCC(N4CCCCC4)CC3)c3ccccc32)cc1", "Potency": "inactive"}
{"smiles": "CC(=O)CC(c1ccc([N+](=O)[O-])cc1)c1c(O)c2ccccc2oc1=O", "note": "(stereo not given)", "Potency": "inactive"}
{"smiles": "CN1CCCN=C1/C=C/c1cccs1", "Potency": "inactive"}
{"smiles": "C=CC(C)(C)CC(=O)OC", "Potency": "inactive"}
{"smiles": "O=C(CCCCCCCCC#CI)Oc1ccccc1", "Potency": "inactive"}
{"smiles": "CNCCCC1c2ccccc2C=Cc2ccccc21", "Potency": "inactive"}
{"smiles": "COc1ccccc1N=Nc1c(S(=O)(=O)O)cc2cc(S(=O)(=O)O)cc(NC(C)=O)c2c1O", "Potency": "28.8 µM (active)"}
{"smiles": "CC1=NN(c2ccc(C(=O)O)cc2)C(=O)C1", "Potency": "inactive"}
{"smiles": "CCCCCCCCCCCC[N+](C)(C)CC(=O)[O-]", "Potency": "inactive"}
{"smiles": "CCCCC(=O)O[C@]1(C(=O)CO)[C@@H](C)C[C@H]2[C@@H]3CCC4=CC(=O)C=C[C@]4(C)[C@@]3(F)[C@@H](O)C[C@@]21C", "Potency": "inactive"}
{"smiles": "CCc1c2c(nc3ccc(OC(=O)N4CCC(N5CCCCC5)CC4)cc13)-c1cc3c(c(=O)n1C2)COC(=O)[C@]3(O)CC", "Potency": "inactive"}
{"smiles": "CC1(C)C(=O)N(Br)C(=O)N1Cl", "Potency": "inactive"}
{"smiles": "C/C=C/C=C/CCCCCCCO", "Potency": "inactive"}
{"smiles": "NC(=O)N(O)[C@@H]1COc2cc(OCc3ccccc3)ccc21", "Potency": "inactive"}
{"smiles": "O=C(O)c1snc(Cl)c1Cl", "Potency": "inactive"}
{"smiles": "CNC(=O)N(c1ccccc1)c1ccccc1", "Potency": "inactive"}
{"smiles": "CO[C@H]1O[C@H](CO)[C@@H](O)[C@H](O)[C@H]1O", "Potency": "inactive"}
{"smiles": "CCCCCCCC/C=C\\CCCCCCCC(=O)OC", "Potency": "inactive"}
{"smiles": "O=[N+]([O-])c1cccc(S(=O)(=O)NCCNS(=O)(=O)c2cccc([N+](=O)[O-])c2)c1", "Potency": "inactive"}
{"smiles": "O=C(O)c1cccc(O)c1", "Potency": "inactive"}
{"smiles": "CC#N", "Potency": "inactive"}
{"smiles": "COc1ccc(CCC(=O)c2c(O)cc(O[C@@H]3O[C@H](CO)[C@@H](O)[C@H](O)[C@H]3O[C@@H]3O[C@@H](C)[C@H](O)[C@@H](O)[C@H]3O)cc2O)cc1O", "Potency": "inactive"}
{"smiles": "Cc1cc(S(=O)(=O)O)ccc1N=Nc1c(O)ccc2ccccc12", "Potency": "48.6 µM (active)"}
{"smiles": "OCC1CC=CCC1", "note": "(stereo not given)", "Potency": "inactive"}
{"smiles": "OC(CCCN1CCCCC1)(c1ccccc1)c1ccccc1", "Potency": "inactive"}
{"smiles": "OCCSc1ccccc1", "Potency": "inactive"}
{"smiles": "Cc1ccc(Nc2nccc(N(C)c3ccc4c(C)n(C)nc4c3)n2)cc1S(N)(=O)=O", "Potency": "26.6 µM (active)"}
{"smiles": "C[N+](C)(C)CCOC(N)=O", "Potency": "inactive"}
{"smiles": "CCC1(C)CC(=O)NC1=O", "note": "(stereo not given)", "Potency": "inactive"}
{"smiles": "N#C/C(=C1/SC[C@@H](c2ccc(Cl)cc2Cl)S1)n1ccnc1", "Potency": "inactive"}
{"smiles": "CC1CC(=O)NN=C1c1ccc(NCC(C)(C)NCC(O)COc2cc(Cl)ccc2C#N)cc1", "note": "(stereo not given)", "Potency": "inactive"}
{"smiles": "NC(=O)Cn1c(=O)cc(CCN2CCN(c3nccc4sccc34)CC2)c2ccc(F)cc21", "Potency": "inactive"}
{"smiles": "CC(Cl)C(Cl)Cl", "note": "(stereo not given)", "Potency": "inactive"}
{"smiles": "COc1ccc(C(=O)c2cccc(O)c2)c(OC)c1", "Potency": "inactive"}
{"smiles": "CC1(C)C2=CCCC(C)(C)[C@]23CC[C@H]1C3", "Potency": "inactive"}
{"smiles": "C=CC(=O)NCOCC(C)C", "Potency": "inactive"}
{"smiles": "O=C1NCCN1", "Potency": "inactive"}
{"smiles": "CCC(=O)OC/C=C/c1ccccc1", "Potency": "inactive"}
